# Bioassay records from PubChem BioAssay.
# Only some compounds are listed: those with a hit (about 15% of all), similar ones and a draw of the others.
# Pf growth 96h: inhibits malaria parasite growth, 96 h. Potency, µM (highest dose often 28.7 µM), for inactives: top-dose activity change, negative = inhibition, hits mostly inhibitors. P. falciparum luciferase reporter growth, 96 h. actives 6.9% (n = 320,000); note: potency is the fitted concentration of half-maximal effect; % is set by controls: 0 for no effect and ±100 for the full control effect
#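 Delayed-death screen, second-generation endpoint: infected erythrocytes, 2% hematocrit, 0.05% parasitemia final; 96 hours at 37 C, 5% CO2; luciferase detection reagent; luminescence decrease equals reduced growth.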
# Pf growth 48h: inhibits P. falciparum growth in the first generation, 48 h; P. falciparum luciferase growth in erythrocytes, 48 h; Potency, µM (doses to about 28.7 µM), without a hit: at the highest dose activity change, negative = inhibition, actives largely listed as inhibitors; actives 5.9% (n = 310,000); note: potency is the fitted concentration of half-maximal effect; % is set by controls: 0 for no effect and ±100 for the full control effect
#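 Cell-based growth assay: transgenic P. falciparum expressing firefly luciferase, cultured in red cells within RPMI 1640 containing 0.5% w/v Albumax, 24 mM bicarbonate and gentamycin. A drop in luciferase activity indicates inhibition.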
# SARS PLpro yeast: SARS-CoV PLP inhibition in yeast; S. cerevisiae expressing SARS-CoV PLpro, growth rescue; actives 0.19% (n = 330,000); AID 485353; Potency, µM (series often up to 32.9 µM), for the others: at the top dose activity, positive = growth rescue, usual class: activators; calls by dose curve; note: potency is the fitted concentration of half-maximal effect; 0% is about no effect; nearly all actives have a fitted effect of over 55% in size
# HCMV antiviral: blocks human cytomegalovirus replication; HFF cells, HCMV-luciferase reporter, 72 h; hits give low values; activity change, negative = inhibition, % at 57.5 µM; actives 4.5% (n = 410,000); in the data active = activity change below about -60%; inconclusive = no clear call, values can overlap the other calls; inactive = above about -39%; note: % is set by controls: 0 for no effect and ±100 for the full control effect
#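 Luciferase read-out from HCMV-luciferase-infected HFFs (MOI 1 PFU/cell) 72 h post infection at 37C; compounds added after 16 h cell attachment; activity normalized between buffer-only basal and Salinomycin (10uM) inhibitor controls.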
# HCV inhibitor: inhibitors of hepatitis C virus infection; Huh7.5.1 HCVcc-Cre infection, luciferase reporter, 44 h; actives 3.4% (n = 340,000); Potency, µM (top dose mostly 41.8 µM), inactives show at the highest dose activity change, negative = inhibition, hits mostly inhibitors; AID 651820; note: potency is the fitted concentration of half-maximal effect; % is set by controls: 0 for no effect and ±100 for the full control effect
#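 HCVcc-Cre virus at an moi near 0.5 was added right after compound to cells cultured 4 h from seeding (1,000 cells/well). Luciferase activity was determined 44 h later, 15 min after substrate addition at RT.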
# Sm TGR block: inhibitors of Schistosoma mansoni thioredoxin glutathione reductase. Q962Y6. purified TGR, DTNB reduction, TNB absorbance 405 nm. Potency, µM (doses to about 114 µM), without a hit: at the highest dose activity change, negative = inhibition, usual class: inhibitors. actives 3% (n = 360,000); note: potency is the fitted concentration of half-maximal effect; % is set by controls: 0 for no effect and ±100 for the full control effect; nearly all actives have a fitted effect of over 60% in size
#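 Kinetic colorimetric format: TGR-catalysed, NADPH-driven DTNB reduction monitored via TNB absorbance. Enzyme dispensed at 20 nM; compound exposure 15 min at room temperature before reaction start.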
# The depositor's hits bear a star; ? = inconclusive; . = no result given; + = active, no number; [ ] = remark or other dose. Unless noted, calls come from the whole dose curve; as a rule, active = well fitted curve in the direction sought with a large enough effect; inconclusive = small, poorly fitted or top-dose-only effect, or another doubt; inactive = no such curve, though single readings can be large; an effect the other way counts as inactive or inconclusive.
SMILES,Pf growth 96h,Pf growth 48h,SARS PLpro yeast,HCMV antiviral,HCV inhibitor,Sm TGR block
CCN1CC=C(c2c[nH]c3ccccc23)CC1,40.3%,1.04µM*,?,-7.2,10µM*,0.3%
COCCn1c(SCC(=O)Nc2sccc2C(N)=O)nc2cc(Cl)ccc2c1=O,?,?,-1.1%,23.0,?,-0.2%
COC(=O)C1=C(c2ccccc2)c2ccccc2S(=O)(=O)N1CC(=O)Nc1cccc(C(C)=O)c1,.,.,.,?,.,-0.8%
COc1cccc(CNC(=O)CN2C(=O)CSc3ccc(S(=O)(=O)N4CCCC4)cc32)c1,14.8%,?,-1.5%,?,-14.5%,1.9%
Cc1ccc(CN2C(=O)CN=C(c3ccccc3)c3ccccc32)cc1,-1.5%,?,-19.5%,-73.7*,16.2%,1.1%
COc1cccc(NC(=O)CN(C)C(=O)c2ccc3c(c2)C(=O)N(CCC(C)C)C3=O)c1,-26.3%,?,5.0%,39.3,-5.2%,-3.1%
CCOP(=O)(OCC)c1nc(-c2ccccc2)oc1NCc1ccccc1,2.62µM*,7.38µM*,-7.3%,-3.8,-6.1%,-3.4%
COC1CCN(C(=O)c2ccc3oc(Cc4ccc(Cl)cc4)nc3c2)CC1,220.2%,-3.7%,-0.2%,-39.0,-2.2%,-1.5%
CC(=O)c1c(C)[nH]c(C(=O)N2CCN(c3ccccn3)CC2)c1C,?,21.1%,-0.2%,16.7,-19.4%,0.0%
COc1ccc(Cl)cc1NC(=O)c1sc2nc(C)nc(N3CCOCC3)c2c1C,?,-5.9%,12.5%,3.1,-2.4%,3.7%
COc1cccc(CNC(=O)C2CCN(S(=O)(=O)c3ccc4c(c3)CC(C)N4C(=O)C3CC3)CC2)c1 (stereo not drawn),-5.6%,?,0.8%,-31.5,-23.6%,-0.5%
Cc1ccc(CCNC(=O)c2coc3nc4ccccc4nc23)cc1,2.62µM*,-20.8%,0.1%,-25.0,5.7%,-0.5%
CC(=O)Nc1ccc2c(c1)CCCC2=O,33.8%,51.5%,-0.6%,16.2,13.0%,31.6µM*
CC(=O)CCC(=O)OCC(=O)c1ccc(C(F)(F)F)cc1,-9.6%,?,0.7%,23.7,10.9%,119.1%
COCCOc1cc(N(CC(=O)N(C)C)S(=O)(=O)c2ccccc2)c(Cl)cc1Cl,11.7µM*,3.6%,1.0%,7.8,2.3%,23.6%
CSc1ccc(CCNC(=O)c2c(C)nn(-c3ccc(F)cc3)c2-n2cccc2)cc1,.,.,.,?,.,3.5%
CCOC(=O)c1c(NC(=O)c2cc3nc(-c4ccc(Br)cc4)cc(C(F)(F)F)n3n2)sc(C(C)=O)c1C,.,.,.,7.5,.,-6.5%
CNc1cc(C(F)(F)F)nc(-c2ccccn2)n1,?,?,2.9%,17.6,0.5%,-1.5%
Cc1ccc(NC(=O)/C(=C/c2cccc([N+](=O)[O-])c2)NC(=O)C2CCCCC2)c(C)c1,?,?,0.4%,-96.3*,-7.0%,8.1%
O=C(COc1ccc([N+](=O)[O-])cc1)Nc1cccc2cccnc12,.,.,.,-28.1,.,6.7%
Cc1cc2nc(-c3ccccc3)cc(=O)n2[nH]1,84.8%,12.8%,-0.7%,61.6,14.1%,-13.0%
Cc1ccc(NC(=O)NNC(=O)CN2C(=O)COc3ccccc32)cc1,-13.0%,22.0%,-0.4%,-22.0,-1.3%,9.8%
Cc1ccc2nc(NC(=O)COC(=O)c3ccc(Br)o3)sc2c1,1.17µM*,19.1%,2.9%,152.0,1.5%,-2.1%
CCOc1ccc2nc(NC(=O)C3CCN(c4cnccn4)CC3)sc2c1,28.0%,9.28µM*,-3.8%,-39.0,?,0.2%
Cc1ccc(Cl)cc1NC(=S)Nn1cnnc1,2.62µM*,0.4%,?,19.9,21.0%,-25.3%
SMILES,Pf growth 96h,Pf growth 48h,SARS PLpro yeast,HCMV antiviral,HCV inhibitor,Sm TGR block
O=C(/C=C/c1c[nH]c2ccccc12)c1cccc2ccccc12,9.28µM*,3.7%,-65.4%,-10.2,?,-25.1%
CCOC(=O)c1cc2c(c(-c3ccccc3)n1)[C@@H](CCO)N(S(=O)(=O)C(C)(C)C)C2,.,.,.,16.6,-6.8%,.
COc1ccc(OCC(O)CN2CCN(Cc3ccc4c(c3)OCO4)CC2)cc1 (stereo not drawn),-13.2%,1.2%,-4.4%,-11.2,26.8%,-5.1%
Cc1cc(C)cc(OCC(=O)NN2Cc3ccccc3C2=N)c1,6.57µM*,.,9.3%,?,19.9%,7.0%
Cc1ccc(C)c(N2CCN(C(=O)CCNS(=O)(=O)c3ccc4c(c3)oc(=O)n4C)CC2)c1,1.65µM*,-29.5%,1.3%,?,?,6.3%
Cn1nc(-c2ccc(C(=O)N3CCN(Cc4ccccc4)CC3)cc2)c2ccccc2c1=O,13.1µM*,.,-3.3%,-22.4,?,-5.1%
Cc1nn(CC(=O)NCc2ccc(OC(C)C)cc2)c(=O)c2c(C)n(-c3ccc(Cl)cc3)nc12,.,.,.,-19.4,.,3.9%
CCOc1cccc(C(=O)Nc2cccc(NC(=O)c3ccco3)c2)c1,23.4%,-7.7%,0.4%,-61.8*,?,1.8%
O=C(Nc1ccccc1)N1CC=C(c2ccc(F)cc2)CC1,.,10.4µM*,-22.0%,29.9,?,-22.8%
CN(NS(=O)(=O)c1ccccc1)C(=O)c1ccccc1,.,.,.,-99.9*,17.3%,.
Cc1csc(-c2ccc3cc(Cl)cc(Cl)c3n2)n1,.,.,.,107.3,.,.
NC(=O)c1ccccc1NC(=O)c1ccoc1,45.7%,30.3%,0.2%,70.0,-4.5%,0.3%
CCCN(CCC)CCNC(=O)Cn1cnc2sc(C)c(S(=O)(=O)N3CCN(c4ccccc4OC)CC3)c2c1=O,.,.,.,-2.6,.,1.0%
CC1(C(=O)O)CCC2(C)CCC3(C)C(=CC(=O)C4C5(C)CCC(O)C(C)(C)C5CCC43C)C2C1 (stereo not drawn),-8.1%,5.8%,.,.,.,.
O=C(Nc1ccccn1)c1ccc(S(=O)(=O)c2ccc(Cl)cc2)cc1,35.9%,?,-1.7%,-63.6*,?,-4.7%[57.1 µM]
O=S(=O)(c1ccc(SCc2ccc(Cl)cc2)nc1)N1CCCC1,?,11.7µM*,4.6%,-18.5,?,-1.2%
O=C(CSc1nc(=O)n(Cc2ccco2)c2c1CCC2)NCc1ccccc1Cl,.,.,.,-14.0,.,-27.7%
CCOC(=O)N1CCC(N2Cc3cccc(C(=O)Nc4ccc(F)cc4)c3C2=O)CC1,-13.1%,3.29µM*,7.5%,-101.9*,?,1.4%
CCOc1ccc(CNC(=O)C2CCCN(c3nn4cc(-c5ccc(F)cc5)nc4s3)C2)cc1 (stereo not drawn),.,.,.,+,.,0.2%
CC(O)(c1ccc(F)c(F)c1)c1nc(-c2ccoc2)cs1 (stereo not drawn),.,.,.,-3.0,.,.
COc1cccc(C(=O)COc2cccc(NC(=O)c3cccc([N+](=O)[O-])c3)c2)c1,?,?,-3.8%,?,8.91µM*,15.5%
O=S1(=O)C=C(Sc2nc3ccccc3s2)c2ccccc21,.,8.28µM*,-23.0%,.,5.01µM*,2.24µM*
